Experimental findings from ChEMBL document CHEMBL1961873, “Compounds: GSK PKIS; Assays: Nanosyn kinase panel” (2012) are described below.

SMILES strings stand for the structures.

Assay [1] concerns the target RAC-alpha serine/threonine-protein kinase (Homo sapiens) (UniProt P31749). To be noted: at 0.1 µM.
The target is the same in assay [2]. Particulars: at 1 µM.
The target in assay [3] is RAC-beta serine/threonine-protein kinase (Homo sapiens) (UniProt P31751). To be noted: at 0.1 µM.
The target is the same in assay [4]. Particulars: at 1 µM.
Assay [5] deals with RAC-gamma serine/threonine-protein kinase (Homo sapiens) (UniProt Q9Y243). Particulars: at 0.1 µM.
Chain of RAC-gamma serine/threonine-protein kinase (Homo sapiens) (Q9Y243 whole entry): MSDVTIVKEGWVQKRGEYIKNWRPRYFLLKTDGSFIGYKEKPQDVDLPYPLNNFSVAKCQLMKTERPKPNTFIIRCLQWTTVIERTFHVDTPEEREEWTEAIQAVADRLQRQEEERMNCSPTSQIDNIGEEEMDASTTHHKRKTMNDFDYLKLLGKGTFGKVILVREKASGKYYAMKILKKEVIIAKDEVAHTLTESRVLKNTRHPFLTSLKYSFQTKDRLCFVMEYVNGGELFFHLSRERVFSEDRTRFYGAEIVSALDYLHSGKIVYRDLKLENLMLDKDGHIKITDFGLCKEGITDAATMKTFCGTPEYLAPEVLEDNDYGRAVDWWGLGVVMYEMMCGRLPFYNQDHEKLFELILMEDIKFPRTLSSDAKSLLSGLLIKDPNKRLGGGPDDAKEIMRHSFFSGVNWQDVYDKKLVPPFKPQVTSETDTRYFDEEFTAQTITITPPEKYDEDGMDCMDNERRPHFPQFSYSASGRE
The target is the same in assay [6]. Particulars: at 1 µM.
For assay [7], the target named is G protein-coupled receptor kinase 6 (Homo sapiens) (UniProt P43250). Particulars: at 0.1 µM.
Chain of G protein-coupled receptor kinase 6 (Homo sapiens) (P43250 whole entry, looked up): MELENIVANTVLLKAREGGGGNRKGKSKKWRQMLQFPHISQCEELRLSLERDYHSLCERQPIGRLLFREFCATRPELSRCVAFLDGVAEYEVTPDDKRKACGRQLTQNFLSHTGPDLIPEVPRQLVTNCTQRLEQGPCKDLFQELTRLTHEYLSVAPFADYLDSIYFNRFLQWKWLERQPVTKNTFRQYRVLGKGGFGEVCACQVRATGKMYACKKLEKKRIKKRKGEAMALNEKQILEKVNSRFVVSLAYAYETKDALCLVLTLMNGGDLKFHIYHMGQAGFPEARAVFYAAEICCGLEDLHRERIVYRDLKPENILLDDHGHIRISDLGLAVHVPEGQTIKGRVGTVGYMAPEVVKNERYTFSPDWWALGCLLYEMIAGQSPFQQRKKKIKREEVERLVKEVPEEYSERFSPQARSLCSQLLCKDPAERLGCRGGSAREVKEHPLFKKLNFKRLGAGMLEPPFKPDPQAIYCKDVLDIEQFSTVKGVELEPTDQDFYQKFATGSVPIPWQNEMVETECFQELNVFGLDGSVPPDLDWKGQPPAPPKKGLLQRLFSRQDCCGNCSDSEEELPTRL
The target is the same in assay [8]. Particulars: at 1 µM.
For assay [9], the target named is T1, Rhodopsin kinase GRK7 (Homo sapiens) (UniProt Q8WTQ7).
T1 sequence (whole entry): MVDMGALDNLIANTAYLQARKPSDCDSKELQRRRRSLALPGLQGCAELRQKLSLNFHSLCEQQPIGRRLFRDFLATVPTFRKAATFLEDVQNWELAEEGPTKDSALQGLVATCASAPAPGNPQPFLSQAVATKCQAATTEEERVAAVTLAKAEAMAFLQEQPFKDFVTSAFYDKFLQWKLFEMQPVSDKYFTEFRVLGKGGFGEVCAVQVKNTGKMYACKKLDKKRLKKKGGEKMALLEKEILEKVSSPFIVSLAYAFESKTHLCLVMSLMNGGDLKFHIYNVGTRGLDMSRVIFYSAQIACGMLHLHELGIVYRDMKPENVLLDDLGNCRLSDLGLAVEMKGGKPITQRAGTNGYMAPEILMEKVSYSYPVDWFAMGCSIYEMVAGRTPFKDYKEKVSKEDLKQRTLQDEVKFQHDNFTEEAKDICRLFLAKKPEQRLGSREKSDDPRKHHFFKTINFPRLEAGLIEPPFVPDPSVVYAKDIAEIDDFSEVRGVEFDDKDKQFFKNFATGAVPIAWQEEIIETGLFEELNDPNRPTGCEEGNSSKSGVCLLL
Particulars: at 0.1 µM.

Assay [10] concerns the target T1, Rhodopsin kinase GRK7 (Homo sapiens). Particulars: at 1 µM.

Chain of RAC-alpha serine/threonine-protein kinase (Homo sapiens) (P31749 whole entry): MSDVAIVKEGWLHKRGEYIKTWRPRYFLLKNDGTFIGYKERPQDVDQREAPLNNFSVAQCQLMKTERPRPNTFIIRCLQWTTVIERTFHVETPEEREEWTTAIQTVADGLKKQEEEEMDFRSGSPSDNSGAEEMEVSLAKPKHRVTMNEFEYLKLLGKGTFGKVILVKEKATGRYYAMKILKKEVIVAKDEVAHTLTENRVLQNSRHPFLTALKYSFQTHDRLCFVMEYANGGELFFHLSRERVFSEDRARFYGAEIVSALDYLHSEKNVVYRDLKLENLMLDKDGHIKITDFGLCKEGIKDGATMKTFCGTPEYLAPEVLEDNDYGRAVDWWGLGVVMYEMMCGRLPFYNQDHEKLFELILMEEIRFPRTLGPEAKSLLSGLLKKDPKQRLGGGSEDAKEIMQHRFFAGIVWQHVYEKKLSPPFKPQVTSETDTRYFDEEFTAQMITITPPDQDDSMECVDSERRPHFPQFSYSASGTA
Chain of RAC-beta serine/threonine-protein kinase (Homo sapiens) (P31751 whole entry): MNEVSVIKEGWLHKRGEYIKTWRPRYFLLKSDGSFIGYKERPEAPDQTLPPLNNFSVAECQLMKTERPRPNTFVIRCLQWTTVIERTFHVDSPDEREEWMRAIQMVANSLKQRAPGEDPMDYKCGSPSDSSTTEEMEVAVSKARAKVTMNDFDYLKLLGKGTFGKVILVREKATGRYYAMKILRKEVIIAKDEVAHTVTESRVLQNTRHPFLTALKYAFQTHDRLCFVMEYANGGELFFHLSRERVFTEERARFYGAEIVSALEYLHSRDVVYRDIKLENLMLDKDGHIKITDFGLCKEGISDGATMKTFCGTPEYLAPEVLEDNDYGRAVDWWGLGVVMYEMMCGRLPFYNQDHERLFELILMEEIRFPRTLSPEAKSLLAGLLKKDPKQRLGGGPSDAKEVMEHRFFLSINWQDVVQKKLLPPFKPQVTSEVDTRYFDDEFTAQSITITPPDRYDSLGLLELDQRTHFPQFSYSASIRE

As usually defined, the inhibition is the relative decrease from the control value, in per cent. Consider `CS(=O)(=O)CCNCc1coc(-c2ccc3ncnc(Nc4ccc(OCc5ccccc5)cc4)c3c2)c1`, for which the inhibition in assay [1] was 0.45%; in [2] it was 0.14%; in assay [3], -0.99%; in assay [4], 1.09%; in assay [5], -0.18%; in assay [6], 3.26%. For the same compound, the inhibition came out at 4.06% in assay [7], 12.1% in [8], 6.27% in [9] and 5.05% in assay [10].
On to `COc1cc2ncn(-c3cc(OCc4ccccc4C(F)(F)F)c(C(=O)N(C)C)s3)c2cc1OC`, for which the inhibition in assay [1] is -0.4%; in assay [2] it was -0.11%; in [3], -0.31%; in assay [4], 0.45%; in [5] it was 0.89%; in assay [6], 1.26%. In addition, the inhibition is -0.42% in assay [7], 0.69% in assay [8], -2.57% in assay [9] and 3.66% in assay [10].
Consider `COc1ccc(-c2cc3c(N)ncnc3o2)cc1`, for which the inhibition in assay [1] was -0.96%; in assay [2], -1.46%; in assay [3] it was -0.81%; in [4], -0.64%; in [5] it was -1.06%; in assay [6], 1.62%. The inhibition was -0.25% in assay [7], 0.98% in [8], 3.4% in assay [9] and -1.5% in assay [10].
Regarding `NS(=O)(=O)c1ccc(N/N=C2\C(=O)Nc3ccc4ncccc4c32)cc1`, the inhibition in [1] was 0.85%; in [2], 0.69%; in assay [3], 1.6%; in assay [4] it was 2.48%; in assay [5], 1.36%; in assay [6] it was 2.03%. Also, the inhibition in [7] is -2.97%; in assay [8], 15.8%; in assay [9], 4.91%; in assay [10] it was 19%.
With `CC1=C(C(=O)Nc2cc(Cl)c3[nH]ncc3c2)C(c2ccc(C(F)(F)F)cc2)CC(=O)N1` (stereo not given), the inhibition was 0.52% in assay [1]; 5.71% in [2]; 1.33% in assay [3]; 3.66% in assay [4]; 2.98% in [5]; 22.1% in assay [6]. Besides, the inhibition was found to be 4.52% in assay [7], 13.4% in [8], 3.32% in [9] and 16.4% in [10].
As for `CCOc1ccc2c(-c3ccnc(Nc4cccc(C(F)(F)F)c4)n3)cnn2n1`, the inhibition in assay [1] was 0.26%; in assay [2], 0.31%; in [3], 0.57%; in assay [4], 1.35%; in [5], -0.38%; in assay [6] it was 4.77%. For the same compound, the inhibition in assay [7] is -2.91%; in assay [8] it was -2.59%; in assay [9], 3.77%; in assay [10], 0.86%.
With `Nc1nc(-c2cccc(Cl)c2)c(-c2ccc3ncccc3n2)s1`, the inhibition in [1] is -0.22%; in [2] it was 0.39%; in [3], 1.97%; in assay [4] it was 2.05%; in assay [5], 1.92%; in [6], 0.68%. For the same compound, the inhibition in [7] was determined as 10.4%; in assay [8], 15.4%; in assay [9] it was 7.84%; in assay [10] it was 13.8%.
On to `FC(F)(F)c1cccc(-c2nn3ncccc3c2-c2ccnc(Nc3ccc4c(c3)OCCO4)n2)c1`, for which the inhibition turned out to be 0.59% in assay [1]; 1.44% in assay [2]; 2.75% in assay [3]; 1.12% in [4]; 1.47% in assay [5]; 0.72% in assay [6]. In addition, the inhibition in assay [7] was -1.22%; in assay [8], -2.46%; in assay [9] it was 1.8%; in assay [10], 1.11%.
For the compound `N#Cc1c(NC(=O)CN2CCOCC2)sc2c1CCCC2`, the inhibition in assay [1] stood at 1.2%; in [2], 1.08%; in [3], 1.56%; in assay [4], 1%; in assay [5], 1.61%; in [6] it was 2.91%. Further, the inhibition in assay [7] was found to be 2.71%; in assay [8] it was 4.14%; in assay [9] it was 3.28%; in [10], 4.91%.
Consider `COc1cc2c(cc1Nc1nc(Nc3ccsc3C(N)=O)c3cc[nH]c3n1)N(C(=O)CN(C)C)CCC2(C)C`, for which the inhibition in assay [1] was 1.26%; in [2], 0.48%; in assay [3], 2.13%; in assay [4], 2.14%; in assay [5] it was 0.83%; in [6] it was 2.54%. Also, the inhibition amounted to 49.5% in assay [7], 87.2% in assay [8], 34.2% in [9] and 63.2% in assay [10].
As for `O=S(=O)(CCNCc1ccc(-c2ccc3ncnc(Nc4ccc(OCc5cccc(F)c5)c(Cl)c4)c3c2)o1)c1ccccc1`, the inhibition in assay [1] is 1.7%; in assay [2] it was 1.71%; in assay [3], 2.21%; in assay [4] it was 3.29%; in assay [5] it was 0.84%; in assay [6], 3.13%. The inhibition in assay [7] came to 1.68%; in assay [8], 1.4%; in assay [9], 8.83%; in assay [10], 2.27%.
For `CC(C)COC(=O)c1ccc2c(c1)/C(=C/Nc1ccc(S(N)(=O)=O)cc1)C(=O)N2`, the inhibition is 1.6% in assay [1]; 2.22% in assay [2]; 0.67% in [3]; 1.73% in assay [4]; 1.5% in assay [5]; 6.82% in assay [6]. Besides, the inhibition is 1.33% in [7], 10.1% in assay [8], -4.26% in assay [9] and 9.41% in [10].
On to `CC(=O)Nc1cccc(C#Cc2cncnc2Nc2ccc(OCc3cccc(F)c3)c(Cl)c2)c1`, for which the inhibition came out at 0.35% in [1]; 2.86% in [2]; 1.58% in [3]; 1.24% in [4]; 0.94% in assay [5]; 1.39% in assay [6]. In addition, the inhibition in assay [7] was 0.81%; in assay [8], -1.5%; in [9], 3.04%; in [10], -3.08%.
As for `N#Cc1c(NC(=O)c2ccc(F)cc2)sc2c1CCCC2`, the inhibition in assay [1] was -0.22%; in assay [2], 0.69%; in assay [3], 0.36%; in assay [4], 0.77%; in assay [5] it was 2.13%; in assay [6] it was 0.2%. In addition, the inhibition in [7] stood at 2.85%; in [8] it was 4.08%; in assay [9], 0.7%; in assay [10] it was 4.43%.
With `CCCN(CCS(C)(=O)=O)Cc1ccc(-c2ccc3ncnc(Nc4ccc(OCc5cccc(F)c5)c(Cl)c4)c3c2)o1`, the inhibition came to 0.19% in assay [1]; 0.93% in assay [2]; 1.03% in assay [3]; 0.88% in assay [4]; 0.64% in assay [5]; 0.93% in [6]. Also, the inhibition in assay [7] was 5.12%; in assay [8], 1.91%; in [9], -0.29%; in [10], 0.79%.
For the compound `COc1ccc(CNC(=O)c2ccc(-c3cc(-c4nnc(C)o4)ccc3C)cc2)cc1`, the inhibition in [1] turned out to be 0.11%; in assay [2], 0.4%; in assay [3], 0.92%; in assay [4], 1.2%; in assay [5], 0.06%; in [6], 0.12%. Moreover, the inhibition in assay [7] was 6.21%; in assay [8], 16.4%; in assay [9], 2.86%; in assay [10] it was 10.6%.
On to `COC(=O)Nc1nc2ccc(S(=O)(=O)c3ccc(NC(=O)Nc4cc(C(F)(F)F)ccc4F)cc3)cc2[nH]1`, for which the inhibition stood at 1.04% in assay [1]; 0.21% in assay [2]; 1.6% in assay [3]; 1.74% in assay [4]; 2.62% in assay [5]; 2.2% in assay [6]. For the same compound, the inhibition was -1.79% in assay [7], -0.49% in [8], 4.02% in assay [9] and 1.96% in assay [10].
